Measured values as given in the supplement of paper PMC11732987, “Enantioselective OTUD7B fragment discovery through chemoproteomics screening and high-throughput optimisation” (Communications Chemistry, 2025).

Legend:
Test in all cases: log2 ratio of Biotin-Ahx-Ub-VS probe labelling (fragment/DMSO); higher = less target engagement (more negative = stronger competition), active = hit call of the paper (q ≤ 0.05, log2 ratio ≤ -1)
Conditions in all cases: compound concentration: 200 uM; treatment time: 3 h
USP34 = USP34 (UniProt Q70CQ2)
In short: (§1)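 Labelled DUBs from HEK293T lysate were NeutrAvidin-enriched, digested with LysC and trypsin, and run by diaPASEF LC-MS/MS. Before that, each 495 µg sample in Tris/CHAPS/IGEPAL buffer with protease inhibitors was treated in triplicate with fragment at 200 µM or vehicle for 3 h, then with Biotin-Ahx-Ub-VS at 0.5 µM final for 1 h. Values are average log2 ratios of fragment over vehicle by unpaired t-test, based on global-median-normalised Spectronaut label-free quantities from proteins with ≥2 unique peptides.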

USP36 = target: T1, USP36 (UniProt Q9P275)
T1 sequence (whole entry): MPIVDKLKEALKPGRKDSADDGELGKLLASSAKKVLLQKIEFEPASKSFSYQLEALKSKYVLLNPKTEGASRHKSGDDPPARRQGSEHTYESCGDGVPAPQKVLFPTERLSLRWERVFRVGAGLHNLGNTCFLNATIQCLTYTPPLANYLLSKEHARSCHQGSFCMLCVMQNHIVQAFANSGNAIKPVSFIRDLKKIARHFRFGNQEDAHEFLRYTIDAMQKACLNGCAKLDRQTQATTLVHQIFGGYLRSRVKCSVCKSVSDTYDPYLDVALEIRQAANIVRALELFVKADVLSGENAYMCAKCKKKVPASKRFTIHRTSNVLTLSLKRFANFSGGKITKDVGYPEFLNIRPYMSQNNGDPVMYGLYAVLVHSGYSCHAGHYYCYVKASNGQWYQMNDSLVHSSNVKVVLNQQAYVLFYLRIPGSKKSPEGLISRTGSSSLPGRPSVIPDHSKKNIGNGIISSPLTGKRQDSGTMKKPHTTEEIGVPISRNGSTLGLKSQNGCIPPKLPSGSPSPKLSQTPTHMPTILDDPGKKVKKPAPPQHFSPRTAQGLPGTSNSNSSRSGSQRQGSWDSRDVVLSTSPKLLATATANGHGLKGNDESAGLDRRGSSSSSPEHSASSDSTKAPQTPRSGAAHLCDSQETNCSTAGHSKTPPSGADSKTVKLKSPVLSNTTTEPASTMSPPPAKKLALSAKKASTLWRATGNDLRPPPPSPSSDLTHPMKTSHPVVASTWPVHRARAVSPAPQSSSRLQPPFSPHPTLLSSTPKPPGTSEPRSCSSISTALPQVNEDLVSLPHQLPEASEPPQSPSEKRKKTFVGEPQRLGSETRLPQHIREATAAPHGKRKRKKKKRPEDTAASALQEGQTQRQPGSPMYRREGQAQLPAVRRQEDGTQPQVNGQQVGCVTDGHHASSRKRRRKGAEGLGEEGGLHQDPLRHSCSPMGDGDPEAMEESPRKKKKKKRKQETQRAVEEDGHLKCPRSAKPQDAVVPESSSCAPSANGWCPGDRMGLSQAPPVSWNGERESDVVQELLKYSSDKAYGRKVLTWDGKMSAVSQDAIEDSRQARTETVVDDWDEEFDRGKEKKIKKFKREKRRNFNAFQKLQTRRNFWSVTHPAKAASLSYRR
In short: as §1

USP38 = target: T2, USP38 (UniProt Q8NB14)
T2 sequence (whole entry): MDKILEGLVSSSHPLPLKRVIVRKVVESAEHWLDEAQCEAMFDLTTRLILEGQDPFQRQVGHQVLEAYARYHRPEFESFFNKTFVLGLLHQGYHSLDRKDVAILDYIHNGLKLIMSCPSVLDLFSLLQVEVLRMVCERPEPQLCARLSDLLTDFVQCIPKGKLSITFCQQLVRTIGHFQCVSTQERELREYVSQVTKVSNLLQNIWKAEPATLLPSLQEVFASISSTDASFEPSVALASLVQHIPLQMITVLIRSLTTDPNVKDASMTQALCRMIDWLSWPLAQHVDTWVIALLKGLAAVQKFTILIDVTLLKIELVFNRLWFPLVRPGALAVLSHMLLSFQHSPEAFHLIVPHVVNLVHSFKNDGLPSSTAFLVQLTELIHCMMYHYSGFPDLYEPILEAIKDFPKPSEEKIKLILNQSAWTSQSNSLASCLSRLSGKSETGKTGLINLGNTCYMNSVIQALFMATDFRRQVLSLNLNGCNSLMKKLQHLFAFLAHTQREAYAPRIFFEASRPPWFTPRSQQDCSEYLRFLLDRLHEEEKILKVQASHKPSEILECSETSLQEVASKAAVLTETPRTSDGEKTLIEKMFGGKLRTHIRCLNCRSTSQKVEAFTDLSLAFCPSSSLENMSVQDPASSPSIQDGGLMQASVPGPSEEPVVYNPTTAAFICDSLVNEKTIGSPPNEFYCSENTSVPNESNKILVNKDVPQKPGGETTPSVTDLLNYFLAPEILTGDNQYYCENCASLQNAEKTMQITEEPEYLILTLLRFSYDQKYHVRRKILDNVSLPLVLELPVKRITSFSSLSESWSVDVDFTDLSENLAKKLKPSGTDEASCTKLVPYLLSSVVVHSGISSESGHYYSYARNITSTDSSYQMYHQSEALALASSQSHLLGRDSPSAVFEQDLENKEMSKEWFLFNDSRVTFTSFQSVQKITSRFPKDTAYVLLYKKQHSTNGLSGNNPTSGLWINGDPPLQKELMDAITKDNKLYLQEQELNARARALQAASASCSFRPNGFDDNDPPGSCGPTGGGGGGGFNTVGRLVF
In short: as §1

USP39 = target: T3, USP39 (UniProt Q53GS9)
T3 sequence (whole entry): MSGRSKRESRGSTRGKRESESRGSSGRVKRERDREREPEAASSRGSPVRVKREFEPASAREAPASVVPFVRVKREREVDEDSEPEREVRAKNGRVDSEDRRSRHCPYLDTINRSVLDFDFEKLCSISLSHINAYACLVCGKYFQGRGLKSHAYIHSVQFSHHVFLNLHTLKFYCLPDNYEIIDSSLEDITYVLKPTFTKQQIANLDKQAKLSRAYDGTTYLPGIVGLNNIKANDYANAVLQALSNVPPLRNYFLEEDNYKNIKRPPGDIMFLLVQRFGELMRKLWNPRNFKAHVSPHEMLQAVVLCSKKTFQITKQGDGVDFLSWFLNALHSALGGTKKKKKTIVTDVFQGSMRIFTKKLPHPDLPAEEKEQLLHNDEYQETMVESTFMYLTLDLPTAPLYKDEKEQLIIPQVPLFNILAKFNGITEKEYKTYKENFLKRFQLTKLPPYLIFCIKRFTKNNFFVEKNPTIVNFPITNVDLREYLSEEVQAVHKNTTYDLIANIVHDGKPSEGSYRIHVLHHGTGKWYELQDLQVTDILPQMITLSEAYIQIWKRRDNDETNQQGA
In short: as §1

USP4 = target: T4, USP4 (UniProt Q13107)
T4 sequence (whole entry): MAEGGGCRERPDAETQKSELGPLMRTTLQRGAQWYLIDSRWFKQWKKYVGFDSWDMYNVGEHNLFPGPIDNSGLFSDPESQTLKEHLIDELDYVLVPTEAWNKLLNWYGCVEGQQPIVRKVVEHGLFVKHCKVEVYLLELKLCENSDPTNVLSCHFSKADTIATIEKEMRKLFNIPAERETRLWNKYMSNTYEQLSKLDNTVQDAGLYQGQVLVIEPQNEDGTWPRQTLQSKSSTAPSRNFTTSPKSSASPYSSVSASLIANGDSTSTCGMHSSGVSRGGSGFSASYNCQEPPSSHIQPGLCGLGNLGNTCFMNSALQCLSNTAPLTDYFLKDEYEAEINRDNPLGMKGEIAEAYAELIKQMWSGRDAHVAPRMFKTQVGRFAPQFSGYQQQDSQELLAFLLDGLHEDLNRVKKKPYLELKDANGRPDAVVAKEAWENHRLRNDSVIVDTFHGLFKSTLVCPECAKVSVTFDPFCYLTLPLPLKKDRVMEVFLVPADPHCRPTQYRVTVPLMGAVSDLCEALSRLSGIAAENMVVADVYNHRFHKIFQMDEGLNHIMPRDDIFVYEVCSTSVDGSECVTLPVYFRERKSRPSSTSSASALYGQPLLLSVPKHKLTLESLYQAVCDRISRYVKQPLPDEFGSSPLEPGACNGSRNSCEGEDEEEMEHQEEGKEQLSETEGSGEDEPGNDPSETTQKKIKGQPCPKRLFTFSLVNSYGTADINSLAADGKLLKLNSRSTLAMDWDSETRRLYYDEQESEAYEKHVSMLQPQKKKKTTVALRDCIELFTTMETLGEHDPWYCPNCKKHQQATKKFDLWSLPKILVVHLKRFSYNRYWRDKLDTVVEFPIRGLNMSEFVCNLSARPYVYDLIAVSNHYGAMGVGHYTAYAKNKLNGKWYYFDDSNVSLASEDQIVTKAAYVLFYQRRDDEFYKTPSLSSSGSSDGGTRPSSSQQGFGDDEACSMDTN
In short: as §1

Measured: log2 ratio of Biotin-Ahx-Ub-VS probe labelling

Sequence of USP34 (Q70CQ2 whole entry, the tested form may be a part): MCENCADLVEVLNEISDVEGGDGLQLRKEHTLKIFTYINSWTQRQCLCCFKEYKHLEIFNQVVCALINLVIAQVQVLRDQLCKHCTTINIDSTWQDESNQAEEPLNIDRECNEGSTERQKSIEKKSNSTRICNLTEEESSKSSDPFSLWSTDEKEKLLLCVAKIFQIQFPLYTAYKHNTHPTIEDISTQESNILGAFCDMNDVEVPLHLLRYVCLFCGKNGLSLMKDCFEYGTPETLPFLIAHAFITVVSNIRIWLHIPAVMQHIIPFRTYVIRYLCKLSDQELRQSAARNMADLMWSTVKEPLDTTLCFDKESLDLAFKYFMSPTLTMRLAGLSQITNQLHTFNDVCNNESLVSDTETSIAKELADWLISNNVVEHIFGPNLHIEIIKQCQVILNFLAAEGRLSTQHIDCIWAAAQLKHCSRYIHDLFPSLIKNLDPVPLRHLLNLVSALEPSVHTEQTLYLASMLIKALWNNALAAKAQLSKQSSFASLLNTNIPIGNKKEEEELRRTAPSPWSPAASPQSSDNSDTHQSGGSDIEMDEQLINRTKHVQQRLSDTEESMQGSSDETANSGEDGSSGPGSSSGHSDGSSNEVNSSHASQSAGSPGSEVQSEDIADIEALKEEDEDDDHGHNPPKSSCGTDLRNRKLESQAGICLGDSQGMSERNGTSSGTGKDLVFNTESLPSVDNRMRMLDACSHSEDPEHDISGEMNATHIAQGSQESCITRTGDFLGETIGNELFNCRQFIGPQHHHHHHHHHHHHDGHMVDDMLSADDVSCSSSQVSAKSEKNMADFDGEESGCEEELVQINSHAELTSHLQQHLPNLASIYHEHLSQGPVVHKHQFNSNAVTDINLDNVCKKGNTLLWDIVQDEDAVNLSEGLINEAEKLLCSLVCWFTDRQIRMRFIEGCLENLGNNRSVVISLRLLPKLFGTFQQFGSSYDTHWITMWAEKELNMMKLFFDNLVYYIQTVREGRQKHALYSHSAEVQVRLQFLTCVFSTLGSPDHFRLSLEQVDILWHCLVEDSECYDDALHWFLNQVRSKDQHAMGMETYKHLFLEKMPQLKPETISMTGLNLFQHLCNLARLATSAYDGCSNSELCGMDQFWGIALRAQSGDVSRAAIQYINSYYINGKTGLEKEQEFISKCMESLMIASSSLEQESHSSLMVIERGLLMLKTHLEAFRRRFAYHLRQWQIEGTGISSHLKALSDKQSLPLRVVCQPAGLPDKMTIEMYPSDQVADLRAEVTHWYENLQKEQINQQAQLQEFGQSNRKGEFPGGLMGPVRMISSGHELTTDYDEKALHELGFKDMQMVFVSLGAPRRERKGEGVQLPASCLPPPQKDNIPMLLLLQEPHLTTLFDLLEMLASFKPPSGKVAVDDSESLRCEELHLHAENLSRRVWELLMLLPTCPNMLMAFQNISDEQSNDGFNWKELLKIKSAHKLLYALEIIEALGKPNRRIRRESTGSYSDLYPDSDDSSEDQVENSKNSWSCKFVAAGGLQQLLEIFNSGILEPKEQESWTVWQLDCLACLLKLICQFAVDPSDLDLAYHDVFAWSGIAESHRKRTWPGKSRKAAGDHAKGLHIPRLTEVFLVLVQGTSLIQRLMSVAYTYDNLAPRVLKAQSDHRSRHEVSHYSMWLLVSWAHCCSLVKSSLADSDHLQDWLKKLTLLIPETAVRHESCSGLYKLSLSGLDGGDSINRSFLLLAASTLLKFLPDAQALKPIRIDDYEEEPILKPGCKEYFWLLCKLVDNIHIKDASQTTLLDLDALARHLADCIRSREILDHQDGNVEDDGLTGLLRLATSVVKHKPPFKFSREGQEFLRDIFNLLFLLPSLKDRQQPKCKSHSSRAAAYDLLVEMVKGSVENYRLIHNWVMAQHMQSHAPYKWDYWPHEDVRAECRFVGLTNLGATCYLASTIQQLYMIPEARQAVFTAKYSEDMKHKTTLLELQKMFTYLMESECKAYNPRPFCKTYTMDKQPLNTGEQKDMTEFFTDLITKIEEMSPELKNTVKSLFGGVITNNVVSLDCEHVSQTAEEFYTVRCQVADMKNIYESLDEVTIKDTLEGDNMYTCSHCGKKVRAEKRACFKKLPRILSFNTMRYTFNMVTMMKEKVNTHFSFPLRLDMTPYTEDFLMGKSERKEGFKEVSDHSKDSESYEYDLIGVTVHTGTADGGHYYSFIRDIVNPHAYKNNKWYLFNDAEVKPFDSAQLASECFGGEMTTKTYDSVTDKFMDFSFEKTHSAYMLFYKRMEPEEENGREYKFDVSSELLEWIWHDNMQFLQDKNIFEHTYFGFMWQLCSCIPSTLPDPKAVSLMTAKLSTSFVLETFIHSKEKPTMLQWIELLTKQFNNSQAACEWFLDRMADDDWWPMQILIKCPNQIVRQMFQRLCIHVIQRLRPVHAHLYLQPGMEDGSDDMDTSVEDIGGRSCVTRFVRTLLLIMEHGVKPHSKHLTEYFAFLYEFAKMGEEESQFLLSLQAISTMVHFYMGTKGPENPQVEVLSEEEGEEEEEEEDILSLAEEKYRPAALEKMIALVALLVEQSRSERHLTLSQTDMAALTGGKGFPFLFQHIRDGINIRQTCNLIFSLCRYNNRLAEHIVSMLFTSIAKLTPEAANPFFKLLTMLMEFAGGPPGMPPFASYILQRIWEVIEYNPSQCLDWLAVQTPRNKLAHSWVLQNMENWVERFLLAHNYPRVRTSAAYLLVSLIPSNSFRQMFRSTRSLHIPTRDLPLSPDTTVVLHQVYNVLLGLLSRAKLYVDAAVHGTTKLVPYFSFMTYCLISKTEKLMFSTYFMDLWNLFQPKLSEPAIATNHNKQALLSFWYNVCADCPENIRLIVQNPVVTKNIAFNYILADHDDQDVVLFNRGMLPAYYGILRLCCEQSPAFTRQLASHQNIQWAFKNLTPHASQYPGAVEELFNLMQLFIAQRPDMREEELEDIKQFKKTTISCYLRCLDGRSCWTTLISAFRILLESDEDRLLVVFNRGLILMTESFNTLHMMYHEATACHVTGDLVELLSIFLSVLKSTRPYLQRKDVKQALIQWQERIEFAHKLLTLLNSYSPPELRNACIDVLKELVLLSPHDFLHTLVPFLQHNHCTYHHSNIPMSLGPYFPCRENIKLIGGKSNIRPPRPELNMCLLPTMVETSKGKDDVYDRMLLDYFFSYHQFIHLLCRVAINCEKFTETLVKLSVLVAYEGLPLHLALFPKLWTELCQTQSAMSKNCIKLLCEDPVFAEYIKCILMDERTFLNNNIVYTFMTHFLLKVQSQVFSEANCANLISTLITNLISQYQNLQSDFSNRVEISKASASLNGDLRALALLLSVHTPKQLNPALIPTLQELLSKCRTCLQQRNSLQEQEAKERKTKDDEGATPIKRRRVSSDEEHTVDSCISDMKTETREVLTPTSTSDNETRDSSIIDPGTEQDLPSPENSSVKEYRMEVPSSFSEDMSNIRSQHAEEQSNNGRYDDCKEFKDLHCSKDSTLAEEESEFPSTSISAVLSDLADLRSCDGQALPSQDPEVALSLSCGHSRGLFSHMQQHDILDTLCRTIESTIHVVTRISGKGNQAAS

Cl.O=C(CCl)N1CCN(Cc2ccccc2)CC1
inactive: USP34 -0.191 | USP36 0.0546 | USP38 -0.0649 | USP39 0.144 | USP4 -0.121
